Abeta rescue = restores growth of yeast expressing A-beta42 peptide | yeast expressing A-beta42, growth rescue, OD600, 48 h; response scale: 0% DMSO, 100% iron-clioquinol control | Potency, µM (doses to about 46.1 µM), usual class: activators | 410,000 tested, 0.063% active; further: nearly all actives have a fitted effect of over 55% in size
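Growth rescue measured by 600 nm absorbance after 48 h yeast culture at 30 C with compound. Values normalized between DMSO and an equimolar ferric chloride plus clioquinol control.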
TDP43 rescue = rescues yeast growth from TDP-43 toxicity. TDP-43 expressing yeast growth rescue, BacTiter-Glo, 24 h. Potency, µM (top dose mostly 46.1 µM), usual class: activators. 410,000 tested, 1.8% active. AID 652104; further: nearly all actives have a fitted effect of over 50% in size
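Readout is BacTiter-Glo luminescence of cell growth, so inhibitors register as activators. TDP-43-expressing yeast at OD600=0.02 in galactose medium, after raffinose pregrowth to mid-log, were incubated with compound for 24 hr at 30 deg C.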
aSyn yeast inh = alpha-synuclein toxicity inhibition in yeast; Yeast expressing alpha-synuclein, growth rescue, BacTiter-Glo, 24 h; Potency, µM (series often up to 46.1 µM), usual class: activators; 370,000 tested, 0.14% active; AID 652106; further: nearly all actives have a fitted effect of over 65% in size
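Rescue of yeast growth: cells expressing toxic alpha-synuclein, induced in galactose at OD600 0.02, incubated with compound 24 h at 30 C. ATP luminescence quantified growth; inhibitors of toxicity appear as activators.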
FUS suppressor = rescues growth of FUS-expressing yeast; Potency, µM (top dose mostly 76.6 µM), most hits filed as activators; S. cerevisiae FUS-expressing, growth rescue, OD600, 24 h; AID 1347120; 390,000 tested, 0.24% active; further: nearly all actives have a fitted effect of over 55% in size
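S. cerevisiae expressing FUS from galactose induction served as the toxicity model. Growth after 24hr at 30C, read as absorbance at 600 nm, indicates suppression of toxicity; compounds dosed at several concentrations.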
PTAP TSG101 blk = blocks PTAP/TSG101 interaction to inhibit HIV-1 budding; Q99816; Fluorescence polarization, FITC-PTAP peptide / Tsg101 binding; Potency, µM (titrated, usually from 115 µM), usual class: inhibitors; 340,000 tested, under 10 active; AID 493005; active means well fitted inhibition curve with a large enough effect in the main read-out, with a control signal flat, not every such curve was filed as active; inconclusive means small, poorly fitted or top-dose-only effect, or effect the other way, or a change in a side signal; inactive means no such curve, though single readings can be large or run the other way
Target sequence (Q99816 whole entry, looked up): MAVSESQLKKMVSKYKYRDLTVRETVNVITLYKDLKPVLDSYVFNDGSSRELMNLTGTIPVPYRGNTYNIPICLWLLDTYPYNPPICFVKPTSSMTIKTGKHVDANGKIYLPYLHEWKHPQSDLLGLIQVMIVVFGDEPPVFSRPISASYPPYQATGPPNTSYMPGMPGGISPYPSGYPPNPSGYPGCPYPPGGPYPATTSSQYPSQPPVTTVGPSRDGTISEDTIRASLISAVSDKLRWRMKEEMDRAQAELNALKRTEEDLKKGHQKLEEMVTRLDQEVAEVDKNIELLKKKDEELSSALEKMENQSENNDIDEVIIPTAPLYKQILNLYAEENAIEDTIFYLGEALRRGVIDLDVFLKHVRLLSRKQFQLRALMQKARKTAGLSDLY
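Fluorescence polarization binding of Tsg101 binding domain (10 uM final) to FITC-labeled PTAP peptide (50 nM final) in HEPES pH 7.5 buffer with NaCl, Tween 20, EDTA, TCEP. Compounds added before peptide; binding 20 min at RT.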
A number is an active result; [ ] = dose if it differs, or a comment. Rows were chosen to be rich in hits. Some 2.1% of all compounds tested hit in one or more screens of this group. Unless noted, the call rests on the fitted dose curve; in most records, active means well fitted curve in the direction sought with a large enough effect; inconclusive means small, poorly fitted or top-dose-only effect, or another doubt; inactive means no such curve, though single readings can be large; an effect the other way counts as inactive or inconclusive.

How did CCOC(=O)Cc1csc(NC(=O)COc2ccc3ccccc3c2)n1 do in these assays?
Abeta rescue: inconclusive; TDP43 rescue: 13µM; aSyn yeast inh: inactive; FUS suppressor: inactive; PTAP TSG101 blk: inactive

What do the screens show for `Cc1ccc(-n2nnnc2-c2cccc(C)c2)cc1`?
Abeta rescue: inactive; TDP43 rescue: 20µM; aSyn yeast inh: inactive; FUS suppressor: inactive; PTAP TSG101 blk: inactive

How did COC(=O)c1ccc(NC(=O)CN2CCCN(Cc3ccc(Cl)cc3)S2(=O)=O)cc1 do in these assays?
Abeta rescue: inactive; TDP43 rescue: inactive; FUS suppressor: inactive

How did Cc1nc2nc(NC(=O)c3ccc(C(C)(C)C)cc3)[nH]n2c(=O)c1Cc1ccccc1 do in these assays?
Abeta rescue: inactive; TDP43 rescue: inactive; FUS suppressor: inactive

How did CCc1ccc(NC(=O)c2cc(C(C)=O)n3ccccc23)cc1 do in these assays?
Abeta rescue: inactive; TDP43 rescue: 11µM; FUS suppressor: inactive

How did Clc1ccc(-n2nnnc2Sc2ncnc3sccc23)cc1 do in these assays?
Abeta rescue: inactive; TDP43 rescue: 10µM; aSyn yeast inh: inactive; FUS suppressor: inactive; PTAP TSG101 blk: inactive

Results for CC(C)[C@H](N)C(=O)N[C@H](C(=O)N1CCC2CCN(S(=O)(=O)c3ccccc3)CC21)C(C)C (some centres not stated) ?
FUS suppressor: inactive

How did O=C1NC(c2ccccc2)=C(c2ccc3ccccc3n2)C(c2ccccc2)N1 (configuration not stated) do in these assays?
Abeta rescue: inactive; TDP43 rescue: inactive; aSyn yeast inh: inactive; FUS suppressor: inactive; PTAP TSG101 blk: inactive

Results for Cc1cccc(Oc2ncnc(N)c2[N+](=O)[O-])c1 ?
Abeta rescue: inactive; TDP43 rescue: inconclusive; aSyn yeast inh: inactive; FUS suppressor: inactive; PTAP TSG101 blk: inactive

What do the screens show for `Cc1noc2ncnc(Sc3ccc(Br)cc3)c12`?
Abeta rescue: inactive; TDP43 rescue: 5.62µM; aSyn yeast inh: inactive; FUS suppressor: inactive; PTAP TSG101 blk: inactive

Results for COc1ccccc1-c1cc(NC=O)c2ncc(-c3cccc(C(C)=O)c3)n2c1 ?
Abeta rescue: inactive; TDP43 rescue: 18µM; aSyn yeast inh: inactive; FUS suppressor: inactive

Results for Cc1cc(C)nc(NC(=O)/C=C/c2ccc(Cl)cc2Cl)c1 ?
Abeta rescue: inactive; TDP43 rescue: 7.1µM; aSyn yeast inh: inactive; PTAP TSG101 blk: inactive

Results for Cc1cccc(-c2nnc(C3CCN(S(=O)(=O)c4cccc(Cl)c4)CC3)o2)c1 ?
Abeta rescue: inactive; TDP43 rescue: 15.8µM; FUS suppressor: inconclusive

How did Nc1ccc(C(Cc2ccnc3ccccc23)Cc2ccnc3ccccc23)cc1 do in these assays?
aSyn yeast inh: inactive

Results for CCOC(=O)/C=C/c1cnn(-c2ccccc2)c1 ?
Abeta rescue: inactive; TDP43 rescue: inactive; aSyn yeast inh: inactive; PTAP TSG101 blk: inactive

What do the screens show for `Clc1ccc(-c2nc3ccc(Br)cn3c2Cc2cccc(Cl)c2)cc1`?
Abeta rescue: inactive; TDP43 rescue: 32µM; aSyn yeast inh: inactive; FUS suppressor: inactive

What do the screens show for `O=C(ON=C1CCN(S(=O)(=O)c2ccccc2)CC1)c1cccc(Cl)c1`?
Abeta rescue: inactive; TDP43 rescue: inconclusive; aSyn yeast inh: inactive; FUS suppressor: inactive; PTAP TSG101 blk: inactive

Results for Cc1cccc(NC(=O)c2c(C)oc3ncn(CC(C)C)c(=O)c23)n1 ?
Abeta rescue: inactive; TDP43 rescue: inactive; FUS suppressor: inactive

How did Nc1nc(N)nc(-c2ccc(Cl)c(Cl)c2)n1 do in these assays?
Abeta rescue: inactive; TDP43 rescue: 22µM; aSyn yeast inh: inactive; FUS suppressor: inactive

What do the screens show for `CC(C)C(=O)NC(=S)/C=C1/N(C)c2ccccc2C1(C)C`?
Abeta rescue: inconclusive; TDP43 rescue: 35µM; aSyn yeast inh: inactive; FUS suppressor: inactive; PTAP TSG101 blk: inactive

What do the screens show for `COc1ccc(OCCNC(=O)c2ccc3nc(C)c(N(C)Cc4ccc(NC(C)=O)cc4)n3c2)cc1`?
Abeta rescue: inactive; TDP43 rescue: inactive; aSyn yeast inh: inactive; FUS suppressor: inactive

How did COc1ccccc1N(CC(=O)NCCSc1ccccc1)S(=O)(=O)c1ccc(C)cc1 do in these assays?
Abeta rescue: inactive; TDP43 rescue: inactive; FUS suppressor: inactive

What do the screens show for `COC(=O)c1sccc1NC(=O)Nc1ccc(C)cc1`?
Abeta rescue: inactive; TDP43 rescue: inconclusive; aSyn yeast inh: inactive; FUS suppressor: inactive; PTAP TSG101 blk: inactive

What do the screens show for `CN(C)CCNC(=O)c1ccc(Cl)s1`?
Abeta rescue: inactive; TDP43 rescue: inactive; aSyn yeast inh: inactive; FUS suppressor: inactive; PTAP TSG101 blk: inactive

Results for CNc1nc(Oc2ccc3sc(C)nc3c2)c2sccc2n1 ?
Abeta rescue: inactive; TDP43 rescue: 20µM; aSyn yeast inh: inactive; FUS suppressor: inactive

How did O=[N+]([O-])c1ccc(Nc2nc(N/N=C\c3ccc4c(c3)OCO4)nc(N3CCCCC3)n2)cc1 do in these assays?
Abeta rescue: inconclusive; TDP43 rescue: 11µM; aSyn yeast inh: inactive; FUS suppressor: inconclusive; PTAP TSG101 blk: inactive

Results for COc1ccc(N(CCN2C(=O)c3ccccc3C2=O)C(=O)c2cccc([N+](=O)[O-])c2)cc1 ?
Abeta rescue: inactive; TDP43 rescue: 11µM; aSyn yeast inh: inactive; FUS suppressor: inactive; PTAP TSG101 blk: inactive

How did COc1ccc(NC(=O)C2Cc3c(-c4ccccc4Oc4ccccc4)ccnc3O2)cc1OC (configuration not stated) do in these assays?
Abeta rescue: inactive; TDP43 rescue: 11.2µM; aSyn yeast inh: inactive; FUS suppressor: inconclusive

Results for CCCCn1c(SCc2nc3ccccc3s2)nc2ccccc2c1=O ?
Abeta rescue: inactive; TDP43 rescue: inconclusive; aSyn yeast inh: inactive; PTAP TSG101 blk: inactive

Results for COc1ccc(OC)c(-c2nc(C(=O)NCC3CCCO3)cc3c2[nH]c2ccccc23)c1 (configuration not stated) ?
Abeta rescue: inactive; TDP43 rescue: inconclusive; aSyn yeast inh: inactive; FUS suppressor: inactive; PTAP TSG101 blk: inactive

What do the screens show for `O=S1(=O)N[C@@H](Cc2ccccc2)COc2cccc(N3CCN(Cc4ccccc4F)CC3)c21`?
Abeta rescue: inactive; TDP43 rescue: inactive; aSyn yeast inh: inactive; FUS suppressor: inactive

What do the screens show for `Cc1onc(-c2ccccc2Cl)c1C(=O)Oc1cccc2cccnc12`?
Abeta rescue: inactive; TDP43 rescue: 18µM; aSyn yeast inh: inactive; FUS suppressor: inactive; PTAP TSG101 blk: inactive

How did O=[N+]([O-])c1ccc(NN=Cc2ccccc2O)nc1 do in these assays?
Abeta rescue: inactive; TDP43 rescue: 22µM; aSyn yeast inh: inactive; FUS suppressor: inactive; PTAP TSG101 blk: inactive

How did CC1CCN(c2ccccc2NC(=S)NC(=O)C(C)(C)C)CC1 do in these assays?
Abeta rescue: 13µM; TDP43 rescue: inconclusive; aSyn yeast inh: inactive; FUS suppressor: inactive; PTAP TSG101 blk: inactive

Source: PubChem (National Center for Advancing Translational Sciences (NCATS))
